Screening results (PubChem BioAssay)
This is one part of a sample in which hits are shown more often than they occur.
miR122 inh: miR-122 suppressors via Renilla sensor increase, primary screen, cell-based, Huh7 psiCHECK-miR122, Renilla luciferase, single point | 48 h | activation, % at 12.5 µM | hit rate 0.14% among 340,000 | AID 623901, 2012;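 active = mean activation of 30% or more, with every replicate also reaching 30%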;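 note: higher luciferase signal means stronger suppression of miR-122 activity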
Each line names hits and unclear results; the compound was inactive in the other large screens.

CCC(=O)Nc1ccc2c(c1)OC[C@@H](C)NC[C@@H](C)[C@H](OC)CN(C)C2=O	none
COCC#Cc1ccc2c(c1)O[C@@H](CN(C)C(=O)COC)[C@H](C)CN([C@H](C)CO)S2(=O)=O	none
C[C@H](CO)N1C[C@H](C)[C@H](CN(C)Cc2ccccc2)Oc2ncc(-c3cccc(C#N)c3)cc2C1=O	none
CCc1nc2sc(C)c(C)c2c(=O)n1CCO	miR122 inh 34.7
C[C@@H]1CN([C@@H](C)CO)C(=O)c2cc(-c3ccccc3F)cnc2O[C@H]1CN(C)C(=O)NC1CCCCC1	none
O=C(Nc1ccccc1)N1C[C@H]2[C@@H](c3ccccc31)[C@@H](CO)N2C(=O)c1ccccn1	none
COc1ccccc1S(=O)(=O)N(C)C[C@@H]1Oc2cc(/C=C/c3ccccc3)ccc2S(=O)(=O)N([C@@H](C)CO)C[C@H]1C	none
Cc1nn(C)cc1NC(=O)C[C@@H]1CC[C@@H]2[C@@H](COc3ccc(NC(=O)Nc4cccc(Cl)c4)cc3C(=O)N2C)O1	miR122 inh 47.8
CCOC(=O)c1ccc(NC(=O)c2ccc(CN3CCOCC3)cc2)cc1	miR122 inh 37.6
Cc1ccc(-c2ccc3c(c2)O[C@H](CN(C)Cc2cccc(C(=O)O)c2)[C@@H](C)CN([C@H](C)CO)S3(=O)=O)cc1	none
CCN(C[C@H]1[C@H](c2ccccc2)[C@@H](CO)N1C(=O)COC)S(C)(=O)=O	none
COc1ccc(CN(C)C[C@@H]2OCCCC[C@@H](C)Oc3ccc(NC(=O)c4ccccc4)cc3C(=O)N([C@H](C)CO)C[C@@H]2C)cc1	none
C[C@H]1CN([C@@H](C)CO)S(=O)(=O)c2ccc(C#CC3(O)CCCC3)cc2O[C@H]1CN(C)C(=O)Nc1ccc(F)cc1	none
CCNC(=O)C[C@H]1CC[C@@H]2[C@@H](COc3ccc(NC(=O)c4cccc(C(F)(F)F)c4)cc3C(=O)N2C)O1	miR122 inh 53.3
CCCNC(=O)Nc1ccc2c(c1)OC[C@H](C)NC[C@H](C)[C@H](OC)CN(C)C2=O	none
C[C@@H]1CN([C@@H](C)CO)C(=O)c2cc(Br)cnc2O[C@@H]1CN(C)C(=O)CN1CCOCC1	none
C[C@@H]1CN([C@H](C)CO)S(=O)(=O)c2ccc(-c3cncnc3)cc2O[C@@H]1CN(C)Cc1ccccc1	none
C[C@H](CO)N1C[C@H](C)[C@@H](CN(C)C(=O)Nc2cccc(F)c2)Oc2cc(/C=C/c3ccccc3)ccc2S1(=O)=O	none
CCCC(=O)Nc1ccc2c(c1)OC[C@H](C)N(C(C)=O)C[C@@H](C)[C@@H](OC)CN(C)C2=O	none
C[C@H]1CN([C@@H](C)CO)C(=O)c2cc(C#CC3CC3)cnc2O[C@@H]1CN(C)C	none
C[C@H](CO)N1C[C@H](C)[C@H](CN(C)Cc2ccc(Cl)c(Cl)c2)Oc2c(NC(=O)Nc3ccc4c(c3)OCO4)cccc2C1=O	none
CCCNC(=O)N(C)C[C@H]1Oc2cc(C#CCOC)ccc2S(=O)(=O)N([C@@H](C)CO)C[C@H]1C	none
COc1cccc(NC(=O)N(C)C[C@H]2Oc3cc(C#Cc4ccccc4)ccc3S(=O)(=O)N([C@H](C)CO)C[C@@H]2C)c1	none
C[C@H](CO)N1C[C@H](C)[C@@H](CN(C)C(=O)Nc2ccc(F)cc2)Oc2cc(C#CC3(O)CCCC3)ccc2S1(=O)=O	none
CC(=O)N(C)C[C@H]1Oc2cc(/C=C/c3ccccc3)ccc2S(=O)(=O)N([C@@H](C)CO)C[C@H]1C	miR122 inh 34.2
CC(C)C#Cc1cnc2c(c1)C(=O)N([C@@H](C)CO)C[C@H](C)[C@H](CN(C)Cc1ccccn1)O2	none
COc1ccc(C#Cc2ccc3c(c2)O[C@H](CN(C)C)[C@H](C)CN([C@H](C)CO)S3(=O)=O)cc1	none
CC(C)Oc1ccc(CNCCC2(C(C)C)CCOC(C)(C)C2)cc1 (stereo not given)	miR122 inh 70.5
O=C(Nc1ncc(Cc2cccc(C(F)(F)F)c2)s1)c1ccc(-c2cccc([N+](=O)[O-])c2)o1	miR122 inh 32
C[C@@H]1CN([C@@H](C)CO)C(=O)c2cccc(NC(=O)c3ccncc3)c2O[C@@H]1CN(C)C	none
CN1C(=O)c2cc(NC(=O)Cc3ccccc3)ccc2OC[C@@H]2O[C@H](CC(=O)NCc3ccc(Cl)cc3)CC[C@@H]21	none
Cc1ccccc1NC1=C/C(=N\S(=O)(=O)c2cccs2)c2ccccc2C1=O	miR122 inh 60
C[C@H](CO)N1C[C@H](C)[C@@H](CN(C)C(=O)C2CCOCC2)Oc2cc(-c3ccc(F)cc3)ccc2S1(=O)=O	none
CC(C)CC#Cc1cnc2c(c1)C(=O)N([C@@H](C)CO)C[C@@H](C)[C@H](CN(C)C(=O)Nc1cc(F)ccc1F)O2	none
COc1ccc(NS(=O)(=O)c2cc(NC(=O)c3ccc(Cl)cc3)ccc2N2CCOCC2)cc1	none
CCCCCCCCCCn1c2c(c(=N)c3c1CCC3)CCC2	miR122 inh 66
CCC(=O)Nc1ccc2c(c1)OC[C@H](C)NC[C@@H](C)[C@@H](OC)CN(C)C2=O	none
CCC(=O)Nc1ccc2c(c1)OC[C@H](C)N(C(=O)c1ccccc1F)C[C@H](C)[C@@H](OC)CN(C)C2=O	none
C[C@H]1CN([C@@H](C)CO)C(=O)c2cc(NC(=O)NC3CCCCC3)ccc2O[C@@H]1CN(C)C(=O)Nc1ccccc1	none
COCC#Cc1cnc2c(c1)C(=O)N([C@@H](C)CO)C[C@@H](C)[C@H](CN(C)S(=O)(=O)c1cccc(OC)c1)O2	none
COc1cccc(CNC(=O)C[C@@H]2CC[C@H]3[C@H](COc4ccc(NC(C)=O)cc4C(=O)N3C)O2)c1	miR122 inh 37
C[C@H](CO)N1C[C@H](C)[C@H](CN(C)C(=O)C2CC2)Oc2cc(-c3ccncc3)ccc2S1(=O)=O	none
CN1C(=O)c2cc(NC(=O)c3cccs3)ccc2OC[C@H]2O[C@@H](CC(=O)N3CCCCC3)CC[C@H]21	miR122 inh 36.7
COc1ccc(OC)c(Nc2cc(C)nc3nc(C)nn23)c1	none
C[C@@H]1CN([C@@H](C)CO)C(=O)c2cc(-c3cccc(C#N)c3)cnc2O[C@@H]1CN(C)Cc1ccccc1	none
COc1cccc(-c2cnc3c(c2)C(=O)N([C@H](C)CO)C[C@@H](C)[C@@H](CN(C)CC2CCOCC2)O3)c1	none
CO[C@H]1CN(C)C(=O)c2cc(NS(=O)(=O)CC(F)(F)F)ccc2OC[C@H](C)N(C)C[C@@H]1C	none
Cc1ccsc1/C=N/n1c(-c2ccco2)n[nH]c1=S	miR122 inh 39
CC(C)C#Cc1ccc2c(c1)O[C@H](CN(C)Cc1ccncc1)[C@@H](C)CN([C@H](C)CO)S2(=O)=O	none
CCCNC(=O)Nc1ccc2c(c1)OC[C@@H](C)NC[C@H](C)[C@@H](OC)CN(C)C2=O	none
CNC[C@H]1Oc2ncc(C#CCC3CCCC3)cc2C(=O)N([C@H](C)CO)C[C@H]1C	none
C[C@@H]1CN([C@H](C)CO)C(=O)c2cc(C3=CCCCC3)cnc2O[C@@H]1CN(C)C(=O)c1ccc(F)cc1	none
C[C@@H]1CN([C@H](C)CO)C(=O)c2cc(-c3ccncc3)cnc2O[C@H]1CN(C)C(=O)Cc1cccnc1	none
C[C@H](CO)N1C[C@H](C)[C@@H](CN(C)C(=O)c2ccccn2)Oc2ncc(-c3cccc(F)c3)cc2C1=O	none
O=C(Nc1ccc(CN2CCOCC2)cc1)c1ccc(-c2ccc(Cl)cc2Cl)o1	miR122 inh 33.8
C[C@@H]1CN([C@@H](C)CO)C(=O)c2cc(/C=C/c3ccccc3)cnc2O[C@@H]1CN(C)C(=O)c1cccnc1	none
C[C@@H]1CN([C@H](C)CO)S(=O)(=O)c2ccc(C#Cc3ccc(F)cc3)cc2O[C@@H]1CN(C)S(C)(=O)=O	none
C[C@@H]1CN([C@@H](C)CO)C(=O)c2cc(C#Cc3ccc(F)cc3)cnc2O[C@@H]1CN(C)C(=O)c1ccccc1F	none
